Data reported in PubChem BioAssay AID624132 (Broad Institute, 2012).
About 1,500 (94%) of roughly 1,600 compounds were called active. The set was probably picked from earlier hits. A selection follows. Measured potencies and affinities stand elsewhere. Records with an inconclusive call do not appear.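 The calls were made as follows: active = signal drop with fitted half-maximal concentration at most twice the top valid dose for that sample; inconclusive = flat fit between 30 and 70% inhibition, or poor curve fit; inactive = the rest.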

Experiment: Shn3 3'UTR reporter inhibitors, dose response, cell-based, Clone20 osteoblasts, firefly luciferase, cherry-picked (AID 624132)
Conditions: Clone20 osteoblast Shn3 3'UTR firefly luciferase, 24 h; series mostly up to 35 µM; activity change, negative = inhibition: at the top concentration

Activity change, negative = inhibition, inactive:
CC(Cc1cccs1)NC(=O)Nc1ccc(F)cc1 (stereo not given) -3.91%
CCN1C(=O)[C@H]2[C@@H](c3ccc(-c4ccc(OC)cc4)cc3)N3CCC[C@@]3(C(=O)OC)[C@H]2C1=O -16.5%
COc1ccc(N(C)C(=O)c2ccc3snnc3c2)cc1 -3.31%
CC(=O)N1N=C(c2ccccc2)OC1c1ccc([N+](=O)[O-])s1 (stereo not given) -37.6%
Fc1ccccc1N1CCN(Cc2nc(-c3ccccc3)no2)CC1 24.1%
O=C(COC(=O)/C=C/c1ccc(OC(F)F)cc1)Nc1ccc2[nH]c(=O)[nH]c2c1 -5.42%
CCOc1ccc(NS(=O)(=O)c2cc(C(=O)NCCN3CCOCC3)ccc2C)cc1 11.4%
COCc1nn2c(N)c(C#N)cnc2c1-c1ccccc1 11.5%
NC(=O)NC(CC(=O)NCCc1ccccn1)c1ccccc1Cl (stereo not given) 2.62%
CCOC(=O)c1[nH]c(C)c(/C(O)=C2\C(=O)C(=O)N(CCCN3CCOCC3)C2c2cccs2)c1C (stereo not given) 29.2%
Cc1cc(-n2c(C)cc(C(=O)CSc3nncn3C)c2C)no1 21.8%
CSCCC(NC(=O)c1ccccc1)C(=O)OCC(=O)N(C)CCC#N (stereo not given) 5.19% [at 8 µM]
COc1ccc(C(=O)OCC(=O)Nc2ccc3[nH]c(=O)[nH]c3c2)cc1 6.22%
Cc1csc(=O)n1CCC(=O)N(C)Cc1c(F)cccc1Cl 6.18%
COc1ccc(C(=O)OCC(=O)Nc2ncc([N+](=O)[O-])s2)cc1OC 21.4%
OC(c1ccccc1)C(O)C(c1ccccc1)N1CCCCC1 (stereo not given) -2.22%
CCCOc1ccc2oc(=O)c3c(c2c1)CCCN3C(=O)CN1CCN(c2ncccn2)CC1 125%
COc1ccc(N2C(=O)C(CC(=O)Nc3ccccc3)N(Cc3ccc(OC)c(OC)c3)C2=O)cc1 (stereo not given) 7.36%
CSc1cccc(NC(=O)N2CCCC(CNS(=O)(=O)Cc3ccccc3)C2)c1 (stereo not given) -20.4%
CCn1cc(CNCc2cn(-c3ccccc3C)nc2-c2ccc(OC)c(F)c2)cn1 -3.08%
CC(C)(C)N(Cc1ccccc1)C(=O)COC(=O)CCc1c[nH]c2ccccc12 -6.52%
Oc1c(C(c2cccs2)N2CCC3(CC2)OCCO3)sc2ncnn12 (stereo not given) -5.82%
COc1ccc(S(=O)(=O)NCCC(=O)OCC(=O)NC2CC2)cc1 79.6%
CC1=NN(c2cccc([N+](=O)[O-])c2)C(=O)C1 4.22%
CN=C1c2cc3cc(OC)ccc3n2CCN1Cc1ccccc1 -18.3%
Cc1noc(C)c1COC(=O)[C@@H](NC(=O)c1ccccc1)C(C)C -11.5%
CCCCC[C@H]1CN(Cc2ccc(OC)cc2)C(=O)[C@@H]1CC(=O)NCc1ccccc1 -56.9%
Cc1ccc(NC(=O)CN(C)C(=O)COc2cc(F)ccc2[N+](=O)[O-])cc1 -9.91%
Cc1cc(C)cc(C(=O)NCC(=O)OCC(=O)NCC(F)(F)F)c1 11.4%
Nc1c(Br)cc2c(c1Br)C(O)c1ccccc1-2 (stereo not given) 27.3%
O=C(CSc1nnc(Nc2ccccc2)s1)NC1CCS(=O)(=O)C1 (stereo not given) 16.4%
CN(C(=O)CSc1nc(-c2cccs2)nc2ccccc12)C1CCS(=O)(=O)C1 (stereo not given) -7.83%
CN(CC(=O)NCc1ccc2c(c1)OCO2)S(=O)(=O)c1ccc(Br)s1 -3.96%
Cn1cccc1Cc1nnc(SCC(=O)NCCc2ccccc2)n1-c1ccc(F)cc1 -16.1%
O=C(NC(NC(=S)Nc1c(Cl)cc(Cl)cc1Cl)C(Cl)(Cl)Cl)OCc1ccccc1 (stereo not given) -68.3%
COc1ccc(-c2nnn(CC(=O)Nc3ccc4c(c3)OCCO4)n2)cc1OC -6.19%
O=C(CSc1nc(C(F)(F)F)cc(=O)[nH]1)N1CCCC1 -20.5%
Cc1nc2ncnn2c(C)c1Cc1cccc(F)c1 -14.1%
CCOC(=O)C1CCN(C(=O)C(C)N(c2ccc(Oc3ccccc3)cc2)S(C)(=O)=O)CC1 (stereo not given) -14.2%
CCOc1ccc(Br)cc1C1=CC(=O)C[C@H](c2ccc(OC)cc2)C1 -22.4%
COc1ccccc1-n1ccnc(SCC(=O)NCc2ccccc2Cl)c1=O -16.1%
Cc1ccc(NC(=O)NCCCN2CCOCC2)cc1 12.6%
Nc1cc(=O)[nH]c(SCC(=O)Nc2cccc([N+](=O)[O-])c2)n1 10.6%
CCOC(=O)C1=C(C)N(CCCC(=O)O)C(=O)NC1c1ccc2ccccc2c1 (stereo not given) 6.64%
CCc1c(O)nc(SCC(=O)Nc2ccccc2)n(-c2ccccc2)c1=O 15.3%
O=C(CN1C(=O)C2CCCCC2C1=O)NC1CCCc2ccccc21 (stereo not given) 8.86%
Cc1cc(Sc2ccc([N+](=O)[O-])cn2)ccc1Br 22%
Cc1ccc(S(=O)(=O)N2CCCCC2)cc1NS(=O)(=O)c1ccccc1F -79.1%
O=c1c2ccccc2c(C=Nc2ccccc2O)c(O)n1-c1nccs1 -5.72%
COc1ccccc1-n1c(SCC(=O)Nc2cc(C)on2)nc2c(c1=O)SCC2 -19.3%
O=S(=O)(c1ccc(Cl)cc1)n1ccc2cccnc21 -26.5%
O=C(NCCCn1ccnc1)C(=O)NCC1OCCCN1S(=O)(=O)c1ccccc1 (stereo not given) 3.7%
O=C(NCCNC(=O)Oc1cccc2ccccc12)Oc1cccc2ccccc12 48.5%
O=C(CSc1nc2ncc(Cl)cc2[nH]1)N1CCOCC1 17.4%
C[C@@H]1CC=C[C@H]2[C@H]1C(=O)N(Cc1ccccc1)[C@H]2c1cccc([N+](=O)[O-])c1 -18.7%
CC(=O)Nc1sc2c(c1-c1nc3ccccc3s1)CCN(C(C)C)C2 -66.9%
COc1cc(C(=O)OCC(=O)NC2CCCCCC2)ccc1OCC(C)C -25.6%
Cc1ccc(NC(=O)C2CCCN(S(=O)(=O)c3c(C)noc3C)C2)cc1 (stereo not given) 59.3%
CCO[C@@H]1OC(C(=O)NC2CC2)=C[C@H](c2coc3ccccc3c2=O)[C@H]1CCCO 0.737%
O=C(Nc1cccc(S(=O)(=O)NC2=NCCC2)c1)C1CC(=O)N(c2ccc3c(c2)OCCO3)C1 (stereo not given) 0.562%
CCOC(=O)CNC(=O)C1(NC(=O)CNC(=O)OCc2ccccc2)CCCC1 38.8%
O=C(NNc1ccccc1)C(=O)NNS(=O)(=O)c1ccc(CCCl)cc1 -0.537%
Cc1ccc(C(=O)N2CCN(C)CC2)cc1S(=O)(=O)N1CCCCCC1 -10.2%
CCN(CC)S(=O)(=O)c1ccc(N(C)Cc2cccc(OC)c2OC)nc1 -35.1%
Cc1cc(C(=O)Cn2cnc3cc(F)ccc3c2=O)c(C)n1C1CC1 -59.4%
COc1ccc(S(=O)(=O)N2CCOCC2)cc1NC(=O)COC(=O)CC1CC2CCC1C2 (stereo not given) -38%
COc1cc(OC)cc(C(=O)OCC(=O)Nc2ccc(F)cc2F)c1 -2.85%
Fc1ccccc1N=C1NN=C(c2ccccc2)CS1 -45%
Nc1nc(=S)[nH]c2c1C1(CCCCC1)Cc1ccccc1-2 15.5%
CCCCCCC#Cc1ccc2c(c1)COc1c3ccccc3nn1-2 57%
O=C1N/C(=C/c2ccc(N3CCOCC3)o2)C(=O)N1c1ccccc1 38.1%
Cc1ccccc1N/C(=N/S(=O)(=O)c1ccccc1)c1ccc(F)cc1 -1.16%
C[C@@H]1CN([C@H](C)CO)C(=O)c2cc(Br)cnc2O[C@H]1CN(C)C(=O)Cc1ccncc1 -2.88%
C[C@@H]1CN([C@H](C)CO)C(=O)CCCn2nncc2CO[C@H]1CN(C)S(=O)(=O)c1ccc2c(c1)OCCCO2 -2.03%
Cc1cc(C)n(-c2cc(-n3nc(C)cc3C)ncn2)n1 -6.51%
OCCNc1nc(Nc2ccc(Cl)cc2)nc(N2CCCC2)n1 -42.6%
COc1c(C)cc(C(=O)C2CCCN(C(=O)c3cccc(-n4cccn4)c3)C2)cc1C (stereo not given) -0.537%
CC1CCN(C(=O)c2ccc(N3C(=O)C4CCC(C)CC4C3=O)cc2)CC1 (stereo not given) 12%
O=C(Cc1ccccc1)NCCS(=O)c1ccc(Cl)cc1 (stereo not given) 12.2%
CSc1nnc(-c2ccco2)n1-c1ccccc1 -27%
CCn1nnc2cc(C(=O)Nc3cc(Cl)ccc3C)ccc21 7.36%
O=C(CSc1nc2[nH]ncc2c(=O)[nH]1)Nc1ccccc1C(F)(F)F 3.2%
CC(C)c1c(O)c2c(n(-c3ccccc3)c1=O)CCCC2 -1.82%
Cc1ccc(C(=O)Nc2ccc3c(c2)C(=O)N(CC2CCCO2)C3=O)cc1 (stereo not given) 43.8%
O=C(CCS(=O)(=O)c1ccccc1)Nc1nc2c(s1)CCCC2 25.6%
